Measurements reported in the supplement of paper PMC6555819.

Experiments:
Experiment in all cases: PBM binding z-score (relative to random genomic background probes); higher = stronger binding; sequences stand for … in GC…GCGATTGACAGCGTAGAATGAAGG
[1] = tested on: FXR:RXRa (NR concentration 270 nM, RXRa partner concentration 90 nM)
Summary of the method: (§1)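 Random background probes are the reference for binding z-scores. These scores derive from regression-normalized fluorescence on custom Agilent 4×180K protein-binding microarrays incubated 1 h with ligand-free nuclear receptor dimers. Binding was detected with antibodies against each partner (one per run).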

[2] = tested on: LXRa:RXRa (NR concentration 270 nM, RXRa partner concentration 90 nM)
Summary of the method: as §1

[3] = tested on: LXRa homodimer (NR concentration 270 nM)
Summary of the method: as §1

[4] = tested on: LXRb:RXRa (NR concentration 270 nM, RXRa partner concentration 90 nM)
Summary of the method: as §1

[5] = tested on: LXRb homodimer (NR concentration 270 nM)
Summary of the method: as §1

[6] = tested on: PPARa:RXRa (NR concentration 270 nM, RXRa partner concentration 90 nM)
Summary of the method: as §1

[7] = tested on: PPARg:RXRa (NR concentration 180 nM, RXRa partner concentration 90 nM)
Summary of the method: as §1

[8] = tested on: PPARg:RXRa 270nM:90nM, anti-RXR (NR concentration 270 nM, RXRa partner concentration 90 nM)
Summary of the method: as §1

[9] = tested on: PPARg:RXRa 30nM:10nM, anti-RXR (NR concentration 30 nM, RXRa partner concentration 10 nM)
Summary of the method: as §1

[10] = tested on: PPARg:RXRa 90nM:30nM, anti-RXR (NR concentration 90 nM, RXRa partner concentration 30 nM)
Summary of the method: as §1

Sequence | PBM binding z-score [1] | PBM binding z-score [2] | PBM binding z-score [3] | PBM binding z-score [4] | PBM binding z-score [5] | PBM binding z-score [6] | PBM binding z-score [7] | PBM binding z-score [8] | PBM binding z-score [9] | PBM binding z-score [10]
TGTCAAAATTCAAAGGTAACGTAAGTATCCACAC | 0.567 | 0.663 | -0.00824 | 0.809 | 0.161 | 1.13 | 0.99 | 1.47 | 0.972 | 1.39
TAGCCTAGGTCATGGGGCAGTATACCACGCGAAC | 4.95 | 3.44 | 0.357 | 3.37 | 0.499 | 4.39 | 5.11 | 4.52 | 1.89 | 3.69
ATACCAAGGTGATCGTGAGGTCGGTGATACTAAC | 0.882 | 0.302 | 0.1 | 0.211 | -0.161 | 0.78 | 0.426 | -0.213 | -0.123 | -0.222
TCTAGTTGGTCAAAAGTCACACACTCGAAATGCG | 1.12 | 1.12 | 0.475 | 1.12 | 0.73 | 3.03 | 5.72 | 6.29 | 6.15 | 7.23
AATACAGGGTCATCGTAGGCCAGAGGACGCACAG | 7.28 | 6.5 | 2.24 | 4.6 | 1.25 | 5.96 | 6.68 | 6.34 | 3.12 | 4.94
ACTCAAAGTTCAGGACGAGGTAACGTAAAGCACG | 4.15 | 4.07 | 1.77 | 2.18 | 0.639 | 3.27 | 1.61 | 1.86 | 0.747 | 1.23
ATCTCTAGGTAAAGATAGTTCAGGGAATGCAAAT | 0.392 | 3.65 | 0.565 | 0.755 | 0.535 | 1.06 | 0.543 | 0.544 | 0.404 | 0.317
CGTCCAAGGTCATAGAAGGTCAGTGAAGACAGAT | 7.45 | 7.22 | 4.12 | 5.81 | 0.783 | 5.53 | 5.05 | 5.64 | 2.37 | 4.36
ATCGCAAGGTCGTGAGGTGAGTATACAGAAAGGC | 2.59 | 1.9 | -0.0908 | 1.6 | -0.382 | 3.36 | 1.49 | 1.84 | 0.321 | 0.863
CCCTACGGGTCACTGACAGGTTATAGCATTTGGA | 5.12 | 4.24 | 0.501 | 3.53 | -0.128 | 5.1 | 3.55 | 3.77 | 0.787 | 2.43
GCTTACGAGTCAAAGGTTATAGCATGAATAGAAT | 2.49 | 3 | -0.0276 | 2.72 | -0.261 | 4.52 | 5.72 | 6.18 | 4.17 | 6.28
CCGACCGGGGCAGAAAGGTTACCATACCATCCGG | 0.539 | 0.79 | -0.149 | 0.91 | -1.19 | 1.89 | 0.899 | 1.07 | -0.267 | 0.343
ATATGAAGGTTACATCCGGGTCATTCAGGCTATG | 2.82 | 4.87 | 1.86 | 3.51 | 0.71 | 3.69 | 2.35 | 2.52 | 1 | 1.58
CGTCCAACGTCAGAGAGGTCAGTGAATGCCGAGT | 1.61 | 1.76 | 0.849 | 1.75 | -0.287 | 2.31 | 0.391 | 0.537 | -0.521 | -0.194
ACTATTAGTTGACTTGGGGCAACCGATACGACGC | 0.435 | 0.287 | 0.238 | 0.754 | 1.05 | -0.000395 | 0.902 | 0.242 | 0.327 | 0.389
CCTACCGGGCCATCAGGTCATTGATATCAACGTT | 1.4 | 1.26 | 1.91 | 1.66 | 0.209 | 1.93 | 0.875 | 1.59 | -0.00582 | 1.09
CCTACTGGGCCATCAGGTCATTGACATCAACGTT | 2.17 | 1.67 | 1.29 | 2.01 | -0.379 | 2.7 | 3.12 | 3.54 | 1.46 | 2.55
CCGACTGGGGCAAAGGTTGCCATACTCAGTACGA | -0.0811 | -0.081 | -0.3 | 0.302 | -1.06 | 4.05 | 9.16 | 7.89 | 7.65 | 8.16
TAGCCTAGGTCCGATCGGGCCAGTATACGCTATA | -1.62 | -1.4 | -0.978 | -1.3 | -1.45 | -0.907 | -0.184 | -1.28 | -1.09 | -1.31
CCTACTGCGCCAAGGTCATTGATCAGTCAAAGCA | 3.5 | 3.48 | 2.13 | 3.52 | 0.86 | 3.75 | 0.507 | 1.59 | -0.0931 | 0.819
ACTAGCAGGCCAAGGGTCAGTCAAGATTAGTCCG | 1.44 | 1.16 | -0.0253 | 1.33 | -0.691 | 3.79 | 6.42 | 6.45 | 5.89 | 6.62
TCATATAGGTAAACAGGTGAGAGTCCGTAAGTTA | 0.963 | 0.822 | 0.145 | 0.682 | 0.166 | 2.04 | 2.39 | 3.16 | 3.77 | 3.41
CCTACTGGGCCAAAGGTCATTGGTTCCAATGCTC | 5.06 | 5.15 | 4.28 | 4.94 | 0.631 | 6.49 | 11.6 | 9.63 | 10.5 | 10.3
TTACCAAGGTGAGCTGAGGTCGTTGCTCCAACTC | 1.27 | 1.21 | -0.608 | 0.819 | -1.17 | 1.42 | -0.334 | 0.661 | -0.351 | 0.141
